# Measured values from PubChem BioAssay (NCATS).
# Where “and” joins values, the source holds several entries; their conditions need not be identical. Identical values can stand only once. Results filed as inconclusive are left out. Where a call stands in place of a potency, no number is given. The source holds several records for some structures; these can differ, active in one and inactive in another. Calls of active or inactive are those of the source. Unless noted, calls follow the shape of the dose curve; as a rule, active = well fitted curve in the direction sought with a large enough effect; inconclusive = small, poorly fitted or top-dose-only effect, or another doubt; inactive = no such curve, though single readings can be large; an effect the other way counts as inactive or inconclusive. Peptide text beside a SMILES is read from it.
# Legend:
# [1] = target: N-terminal Xaa-Pro-Lys N-methyltransferase 1 (Homo sapiens) (UniProt Q9BV86); assay: Confirmatory qHTS for Inhibitors of N-terminal methyltransferase 1 (NTMT1): MTaseGlo Assay (AID 1645874); also: nearly all actives have a fitted effect of over 65% in size; also: potency is read from the fitted curve at half-maximal effect;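 as to activity change, negative = inhibition: luminescence from SAH made as NTMT1 methylates SPKRIA peptide using SAM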
# Summary of the method: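 Compounds are incubated with 125 nM NTMT1 and 100 uM SAM for 15 min before the SPKRIA peptide (1 uM) starts a 30 min room-temperature methylation. SAH is measured by coupled luciferase luminescence and curves fitted to a Hill equation.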
# [2] = target: Rap guanine nucleotide exchange factor 3 (Homo sapiens) (UniProt O95398); assay: Confirmatory qHTS for antagonist of cAMP-regulated guanine nucleotide exchange factor 3 (EPAC1) (AID 1645880); also: nearly all actives have a fitted effect of over 55% in size
# Summary of the method: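 Nucleotide exchange uses 100 nM EPAC1, 250 nM RAP1B-BODIPY-GDP and 50 uM GDP, with compounds in a concentration-titration series. After 5 min at room temperature, fluorescence (480 nm ex/540 nm em) is read every 5 min for 30 min. Data are normalized to control ATA and DMSO.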
# [3] = target: Rap guanine nucleotide exchange factor 3 (Homo sapiens) (UniProt O95398); assay: Confirmatory qHTS for agonist of cAMP-regulated guanine nucleotide exchange factor 3 (EPAC1) (AID 1645881);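 also: EPAC1 catalysed release of BODIPY-GDP from Rap1B seen as fluorescence loss; nearly all actives have a fitted effect of over 75% in size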
# [4] = target: Rap guanine nucleotide exchange factor 4 (Homo sapiens) (UniProt Q8WZA2); assay: Confirmatory qHTS for agonist of cAMP-regulated guanine nucleotide exchange factor 4 (EPAC2) (AID 1645884);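 also: nucleotide exchange releases bodipy-GDP from Rap1 and this lowers its fluorescence; nearly all actives have a fitted effect of over 65% in size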
# [5] = Primary qHTS for small molecule stabilizers of the endoplasmic reticulum resident proteome: Secreted ER Calcium Modulated Protein (SERCaMP) assay (AID 1508630)
# Summary of the method: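 GLuc-SERCaMP-expressing SH-SY5Y cells, pretreated 16 h with compound, are challenged with thapsigargin to empty ER calcium stores; after 4 h, coelenterazine is added directly to the medium and luminescence is imaged.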
# [6] = A High-Content qHTS Against Drug Library for the Identification of Small Molecules that Inhibit DYT1 Early Onset Primary Dystonia-Associated Cell Pathology (AID 1645839; calls by dose curve)
# Summary of the method: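 Flp-In T-REx 293 cells with tetracycline-inducible EGFP-delE hTOR1A (WT EGFP-hTOR1A as reference), 800 cells/well; compound added with tetracycline, 48 h at 37 C. Fixed, permeabilized cells imaged; %pathology (punctate TorsinA) primary, cell count counterscreen.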
# [7] = target: Cytochrome P450 2D6 (Homo sapiens) (UniProt P10635); assay: Cytochrome P450 family 2 subfamily D member 6 (CYP2D6) small molecule antagonists: luciferase biochemical (cell-free) qHTS assay (AID 1645840; active = well fitted curve in the direction sought with a large enough effect in the repeat runs; an effect the other way counts as inactive or inconclusive; also: nearly all actives have a fitted effect of over 55% in size; also: potency is read from the fitted curve at half-maximal effect)
# Summary of the method: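 P450-Glo luminescent screen: recombinant CYP2D6 enzyme–proluciferin substrate mix preincubated with compound 10 min at room temperature, then NADPH regeneration added for 1 h at room temperature. Detection reagent added for 20 min; luciferin light read as relative luminescence units.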
# [8] = target: Cytochrome P450 2C9 (Homo sapiens) (UniProt P11712); assay: Cytochrome P450 family 2 subfamily C member 9 (CYP2C9) small molecule antagonists: luciferase biochemical (cell-free) qHTS assay (AID 1645842; active = well fitted curve in the direction sought with a large enough effect in the repeat runs; an effect the other way counts as inactive or inconclusive; also: nearly all actives have a fitted effect of over 55% in size; also: potency is read from the fitted curve at half-maximal effect)
# Summary of the method: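 Luminescence, after 20 min with luciferin detection reagent, reflected CYP2C9 turnover during a 1 h NADPH-driven reaction at 37C. Enzyme-substrate mix contained 0.4% bovine serum albumin and was preincubated with compound 10 min at room temperature.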
# [9] = Primary qHTS for inhibitors of nuclear receptor binding SET domain protein 2 (NSD2) in an isogenic RCH-ACV NSD2 p.E1099K mutant (9B) (AID 1645876); also: nearly all actives have a fitted effect of over 70% in size; also: potency is read from the fitted curve at half-maximal effect
# [10] = Primary qHTS for inhibitors of nuclear receptor binding SET domain protein 2 (NSD2) in an RCH-ACV wild type WT cells (2C) (AID 1645877); also: nearly all actives have a fitted effect of over 70% in size; also: potency is read from the fitted curve at half-maximal effect
# [11] = target: Catechol O-methyltransferase (Homo sapiens) (UniProt P21964); assay: Confirmatory Screen for Target Class Profiling of Small Molecule Inhibitors of Methyltransferases (AID 1745852); conditions: MTase-Glo luminescence, SAH detection, recombinant enzyme, stronger effect = lower value; measured here: COMT max response unless noted
# [12] = target: Guanidinoacetate N-methyltransferase (Homo sapiens) (UniProt Q14353); assay: as above; conditions: MTase-Glo luminescence, SAH detection, recombinant enzyme; activity change, negative = inhibition: at 57.3 µM (top of the series)
# [13] = target: Nicotinamide N-methyltransferase (Homo sapiens) (UniProt P40261); assay: as above; conditions: MTase-Glo luminescence, SAH detection, recombinant enzyme, stronger effect = lower value; measured here: NNMT max response unless noted
# [14] = target: Phenylethanolamine N-methyltransferase (Homo sapiens) (UniProt P11086); assay: as above; conditions: MTase-Glo luminescence, SAH detection, recombinant enzyme, stronger effect = lower value; measured here: PNMT max response unless noted
# Papain (Carica papaya) = Papain (Carica papaya) (UniProt P00784); assay: Primary qHTS assay for inhibitors of the protease papain (AID 1645873);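 also: papain turnover of Z-FR-AMC read as the AMC fluorescence gain over 10 min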
# Papain (Carica papaya), sequence (P00784 whole entry, looked up): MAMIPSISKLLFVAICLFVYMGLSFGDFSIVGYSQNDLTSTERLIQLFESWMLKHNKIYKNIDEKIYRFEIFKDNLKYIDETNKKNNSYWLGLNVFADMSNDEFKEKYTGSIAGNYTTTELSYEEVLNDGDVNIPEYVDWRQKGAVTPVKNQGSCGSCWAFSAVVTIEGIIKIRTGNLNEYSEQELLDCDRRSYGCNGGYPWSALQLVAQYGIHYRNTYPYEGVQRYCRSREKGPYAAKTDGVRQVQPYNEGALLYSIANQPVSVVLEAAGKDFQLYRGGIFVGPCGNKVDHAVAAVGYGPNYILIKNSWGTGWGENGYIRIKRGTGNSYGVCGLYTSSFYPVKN
# Cytochrome P450 2C9 (Homo sapiens), sequence (P11712 whole entry, looked up): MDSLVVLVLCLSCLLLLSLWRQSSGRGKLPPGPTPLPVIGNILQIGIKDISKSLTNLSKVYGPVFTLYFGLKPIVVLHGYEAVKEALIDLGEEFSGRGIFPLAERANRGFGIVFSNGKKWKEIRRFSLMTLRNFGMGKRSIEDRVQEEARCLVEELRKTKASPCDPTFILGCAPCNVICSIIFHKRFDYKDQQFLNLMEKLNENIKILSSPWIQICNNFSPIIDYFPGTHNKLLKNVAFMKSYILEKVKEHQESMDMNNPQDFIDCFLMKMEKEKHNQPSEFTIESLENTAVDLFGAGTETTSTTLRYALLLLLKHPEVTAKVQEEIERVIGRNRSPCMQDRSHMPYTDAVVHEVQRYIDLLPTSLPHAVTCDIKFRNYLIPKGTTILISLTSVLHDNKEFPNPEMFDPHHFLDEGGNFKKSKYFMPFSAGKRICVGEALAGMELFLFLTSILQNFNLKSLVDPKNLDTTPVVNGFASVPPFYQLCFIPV
# Cytochrome P450 2D6 (Homo sapiens), sequence (P10635 whole entry, looked up): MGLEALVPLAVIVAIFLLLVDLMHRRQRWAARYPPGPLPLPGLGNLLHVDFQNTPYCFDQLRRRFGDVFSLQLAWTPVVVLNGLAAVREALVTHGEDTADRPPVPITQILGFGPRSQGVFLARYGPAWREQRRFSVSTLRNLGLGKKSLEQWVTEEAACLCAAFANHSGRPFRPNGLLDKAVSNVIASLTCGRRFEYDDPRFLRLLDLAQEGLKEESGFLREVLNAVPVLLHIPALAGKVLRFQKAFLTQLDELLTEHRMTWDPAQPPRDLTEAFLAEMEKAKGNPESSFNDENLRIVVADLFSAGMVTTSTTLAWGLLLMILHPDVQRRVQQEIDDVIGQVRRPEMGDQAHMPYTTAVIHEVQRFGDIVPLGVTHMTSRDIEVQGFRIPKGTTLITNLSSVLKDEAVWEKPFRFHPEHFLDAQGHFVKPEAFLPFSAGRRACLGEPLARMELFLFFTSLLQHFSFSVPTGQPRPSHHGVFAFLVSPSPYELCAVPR
# Catechol O-methyltransferase (Homo sapiens), sequence (P21964 whole entry, looked up): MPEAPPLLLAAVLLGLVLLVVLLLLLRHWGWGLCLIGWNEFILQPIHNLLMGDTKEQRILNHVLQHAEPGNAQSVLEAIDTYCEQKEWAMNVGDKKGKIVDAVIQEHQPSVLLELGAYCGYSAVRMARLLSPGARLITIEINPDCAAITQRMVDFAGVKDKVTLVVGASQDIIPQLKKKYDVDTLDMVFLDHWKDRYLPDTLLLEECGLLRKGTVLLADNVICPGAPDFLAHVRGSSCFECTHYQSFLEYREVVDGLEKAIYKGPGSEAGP
# Rap guanine nucleotide exchange factor 3 (Homo sapiens), sequence (O95398 whole entry, looked up): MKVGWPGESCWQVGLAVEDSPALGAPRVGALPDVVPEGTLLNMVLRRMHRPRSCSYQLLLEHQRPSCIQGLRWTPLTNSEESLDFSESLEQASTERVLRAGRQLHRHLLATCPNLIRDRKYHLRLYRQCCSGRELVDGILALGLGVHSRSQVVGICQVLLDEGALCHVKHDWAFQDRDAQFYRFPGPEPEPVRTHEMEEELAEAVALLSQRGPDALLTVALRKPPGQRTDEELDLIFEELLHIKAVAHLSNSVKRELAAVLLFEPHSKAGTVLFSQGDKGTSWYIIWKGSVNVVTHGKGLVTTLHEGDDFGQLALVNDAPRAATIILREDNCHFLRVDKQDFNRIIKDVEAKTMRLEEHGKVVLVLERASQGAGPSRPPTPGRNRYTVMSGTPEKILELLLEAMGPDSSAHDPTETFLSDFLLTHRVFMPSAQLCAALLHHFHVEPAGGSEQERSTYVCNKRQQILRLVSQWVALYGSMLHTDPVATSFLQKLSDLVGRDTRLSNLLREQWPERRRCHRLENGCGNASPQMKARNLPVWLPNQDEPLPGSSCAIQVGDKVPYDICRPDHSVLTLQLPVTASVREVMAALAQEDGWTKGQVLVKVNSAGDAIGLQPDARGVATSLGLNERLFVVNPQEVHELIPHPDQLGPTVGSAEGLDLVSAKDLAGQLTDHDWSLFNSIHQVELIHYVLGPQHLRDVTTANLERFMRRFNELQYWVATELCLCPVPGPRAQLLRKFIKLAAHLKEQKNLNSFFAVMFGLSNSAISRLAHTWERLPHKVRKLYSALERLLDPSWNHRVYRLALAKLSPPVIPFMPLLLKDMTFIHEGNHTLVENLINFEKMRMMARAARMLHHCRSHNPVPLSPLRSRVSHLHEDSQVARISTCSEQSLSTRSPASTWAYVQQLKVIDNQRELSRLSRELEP
# N-terminal Xaa-Pro-Lys N-methyltransferase 1 (Homo sapiens), sequence (Q9BV86 whole entry, looked up): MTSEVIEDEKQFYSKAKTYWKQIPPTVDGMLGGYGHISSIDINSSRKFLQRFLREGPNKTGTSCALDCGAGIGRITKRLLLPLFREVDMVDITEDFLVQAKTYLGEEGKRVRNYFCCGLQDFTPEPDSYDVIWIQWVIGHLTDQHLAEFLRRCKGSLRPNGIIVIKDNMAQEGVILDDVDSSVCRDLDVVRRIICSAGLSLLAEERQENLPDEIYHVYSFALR
# Nicotinamide N-methyltransferase (Homo sapiens), sequence (P40261 whole entry, looked up): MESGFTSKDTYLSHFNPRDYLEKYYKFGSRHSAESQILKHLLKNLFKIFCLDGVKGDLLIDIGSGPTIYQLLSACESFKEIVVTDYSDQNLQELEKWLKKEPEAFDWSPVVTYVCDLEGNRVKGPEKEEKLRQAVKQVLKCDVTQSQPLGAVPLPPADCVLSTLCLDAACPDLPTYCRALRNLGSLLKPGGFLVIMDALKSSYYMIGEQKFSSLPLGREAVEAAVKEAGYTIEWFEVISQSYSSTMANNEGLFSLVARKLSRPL
# Phenylethanolamine N-methyltransferase (Homo sapiens), sequence (P11086 whole entry, looked up): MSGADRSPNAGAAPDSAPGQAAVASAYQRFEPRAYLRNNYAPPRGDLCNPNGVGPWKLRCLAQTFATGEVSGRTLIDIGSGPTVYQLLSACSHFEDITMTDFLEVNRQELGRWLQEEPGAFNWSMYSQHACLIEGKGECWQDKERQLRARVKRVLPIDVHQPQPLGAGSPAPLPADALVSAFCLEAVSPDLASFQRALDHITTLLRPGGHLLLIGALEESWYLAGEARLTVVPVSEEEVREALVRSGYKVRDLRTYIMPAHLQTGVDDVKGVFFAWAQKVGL
# Rap guanine nucleotide exchange factor 4 (Homo sapiens), sequence (Q8WZA2 whole entry, looked up): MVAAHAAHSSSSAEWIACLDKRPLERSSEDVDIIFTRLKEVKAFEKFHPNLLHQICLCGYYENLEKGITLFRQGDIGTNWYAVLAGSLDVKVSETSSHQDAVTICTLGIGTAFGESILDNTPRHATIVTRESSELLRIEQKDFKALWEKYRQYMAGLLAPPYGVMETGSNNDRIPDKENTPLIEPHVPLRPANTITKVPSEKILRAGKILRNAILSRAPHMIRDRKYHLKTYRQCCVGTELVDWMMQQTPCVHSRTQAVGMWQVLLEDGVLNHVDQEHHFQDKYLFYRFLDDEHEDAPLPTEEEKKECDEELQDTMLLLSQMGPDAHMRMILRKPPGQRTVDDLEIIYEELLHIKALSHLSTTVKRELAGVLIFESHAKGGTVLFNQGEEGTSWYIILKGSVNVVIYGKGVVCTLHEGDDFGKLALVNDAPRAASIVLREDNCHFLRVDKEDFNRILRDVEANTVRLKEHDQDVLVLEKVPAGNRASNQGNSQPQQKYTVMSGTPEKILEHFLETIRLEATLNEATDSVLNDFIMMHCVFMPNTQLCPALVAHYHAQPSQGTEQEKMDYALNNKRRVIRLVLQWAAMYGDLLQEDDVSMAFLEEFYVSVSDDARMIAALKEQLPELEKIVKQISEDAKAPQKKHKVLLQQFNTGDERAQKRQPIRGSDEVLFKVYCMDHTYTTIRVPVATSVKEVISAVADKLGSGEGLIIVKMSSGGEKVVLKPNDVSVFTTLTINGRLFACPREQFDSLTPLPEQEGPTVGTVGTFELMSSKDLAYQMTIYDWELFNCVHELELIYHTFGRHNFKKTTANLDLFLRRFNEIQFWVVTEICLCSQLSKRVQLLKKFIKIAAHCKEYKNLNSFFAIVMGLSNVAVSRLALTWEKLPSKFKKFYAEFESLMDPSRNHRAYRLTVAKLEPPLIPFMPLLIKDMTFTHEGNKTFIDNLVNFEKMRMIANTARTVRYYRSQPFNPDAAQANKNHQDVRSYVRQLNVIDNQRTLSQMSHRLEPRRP
compound,measurement,setting,value
COc1cc(Nc2c(C#N)cnc3cc(OCCCN4CCN(C)CC4)c(OC)cc23)c(Cl)cc1Cl,Potency,[1],15.8 µM (active)
S=c1nc[nH]c2nc[nH]c12,Potency,[1],inactive
COC(=O)C1=C(C)NC(C)=C(C(=O)OCCCN2CCC(c3ccccc3)(c3ccccc3)CC2)C1c1cccc([N+](=O)[O-])c1 (centres undefined),Potency,[2],inactive
same,outcome,[3],inactive
same,outcome,[4],inactive
Nc1ncn([C@H]2C[C@H](O)[C@@H](CO)O2)c(=O)n1,Potency,[5],inactive
same,Potency,[6],inactive
same,Potency,[7],inactive
same,Potency,[8],inactive
same,Potency,[9],266 nM (active) and 742 nM (active)
same,Potency,[10],133 nM (active) and 1.18 µM (active)
O=C(O)c1cccnc1Nc1cccc(C(F)(F)F)c1,Potency,[5],inactive
same,Potency,[6],inactive
same,Potency,[7],inactive
same,Potency,[10],inactive
COC(=O)[C@H](Cc1ccccc1)NC(=O)[C@@H](N)CC(=O)O (H-Asp-Phe-OMe),Potency,[5],inactive
same,Potency,[6],inactive
same,Potency,[8],inactive
same,Potency,[9],inactive
same,Potency,[10],inactive
Cc1ncc([N+](=O)[O-])n1CC(C)O (centres undefined),Potency,[5],inactive
same,Potency,[6],inactive
same,Potency,[8],inactive
same,Potency,[9],inactive
same,Potency,[10],inactive
COc1cc(OC)c(C(=O)CCCN2CCCC2)c(OC)c1,Potency,[5],inactive
same,Potency,[6],inactive
same,Potency,[7],11 µM (active)
same,Potency,[8],inactive
same,Potency,[9],inactive
same,Potency,[10],inactive
O=C(O)CCNC(=O)c1ccc(N=Nc2ccc(O)c(C(=O)O)c2)cc1,Potency,[5],inactive
same,Potency,[6],inactive
same,Potency,[8],inactive
same,Potency,[9],inactive
same,Potency,[10],inactive
O=C(NC(Cc1cc(=O)[nH]c2ccccc12)C(=O)O)c1ccc(Cl)cc1 (centres undefined),Potency,[5],inactive
same,Potency,[6],inactive
same,Potency,[8],inactive
same,Potency,[9],inactive
same,Potency,[10],inactive
CCOC(=O)c1c(C)n(C)c2ccc(O)cc12,Potency,[5],inactive
same,Potency,[6],inactive
same,Potency,[8],inactive
same,Potency,[9],inactive
same,Potency,[10],inactive
c1ccc2[nH]c(-c3cscn3)nc2c1,Potency,[5],inactive
same,Potency,[6],inactive
same,Potency,[8],inactive
same,Potency,[9],inactive
same,Potency,[10],inactive and 13.2 µM (active)
Nc1cccc2c1CN(C1CCC(=O)NC1=O)C2=O (centres undefined),Potency,[5],inactive
same,Potency,[6],inactive
same,Potency,[9],inactive
same,Potency,[10],inactive
Cc1nccn1CC1CCc2c(c3ccccc3n2C)C1=O (centres undefined),Potency,[5],inactive
same,Potency,[6],inactive
same,Potency,[8],inactive
same,Potency,[9],inactive
same,Potency,[10],inactive
CCCCC(CC)COC(=O)C(C#N)=C(c1ccccc1)c1ccccc1 (centres undefined),Potency,[5],inactive
same,Potency,[6],inactive
same,Potency,[8],1.1 µM (active) and 3.01 µM (active)
same,Potency,[9],21.1 µM (active) and inactive
same,Potency,[10],inactive
Cc1c(OCC(F)(F)F)ccnc1CS(=O)c1nc2ccccc2[nH]1 (centres undefined),Potency,[5],inactive
same,Potency,[6],inactive
same,Potency,[8],15.5 µM (active) and 13.5 µM (active)
same,activity,[11],13%
same,"activity change, negative = inhibition",[12],6.68%
same,activity,[13],8.13%
same,activity,[14],10%
C=CCc1cc(OC)c(O)c(C(=O)NCCO)c1,Potency,[5],inactive
same,Potency,[6],inactive
same,Potency,[8],inactive
CCc1nc(N)nc(N)c1-c1ccc(Cl)cc1,Potency,[5],inactive
same,Potency,[6],inactive
same,Potency,[8],inactive
same,Potency,[9],2.37 µM (active) and 2.95 µM (active)
same,Potency,[10],3.35 µM (active) and 4.17 µM (active)
Cc1cc(=O)oc2cc(O)ccc12,Potency,[5],inactive
same,Potency,[6],inactive
same,Potency,[7],inactive
same,Potency,[8],inactive
same,Potency,[9],inactive
same,Potency,[10],inactive
CC(S)C(=O)NCC(=O)O (centres undefined),Potency,[5],inactive
same,Potency,[6],inactive
same,Potency,[8],inactive
same,Potency,[9],inactive
same,Potency,[10],inactive
Cc1ccc(Nc2nccc(N(C)c3ccc4c(C)n(C)nc4c3)n2)cc1S(N)(=O)=O,Potency,[5],inactive
same,Potency,[6],inactive
same,Potency,[8],15.5 µM (active)
same,Potency,[9],5.31 µM (active) and 1.83 µM (active) and 4.17 µM (active)
same,Potency,[10],9.44 µM (active) and 4.68 µM (active)
same,activity,[11],-4.72%
same,"activity change, negative = inhibition",[12],0%
same,activity,[13],-0.226%
same,activity,[14],-2.8%
CCCCc1ccc2nc(NC(=O)OC)[nH]c2c1,Potency,[5],inactive
same,Potency,[6],inactive
same,Potency,[8],inactive
same,Potency,[9],53.1 nM (active) and 166 nM (active)
same,Potency,[10],47.3 nM (active) and 118 nM (active)
O=C(c1ccccc1)c1ccc2n1CCC2C(=O)O (centres undefined),Potency,[5],inactive
same,Potency,[6],inactive
same,Potency,[8],inactive
same,Potency,Papain (Carica papaya),inactive
same,Potency,[9],inactive
same,Potency,[10],inactive
CN(C)C(=O)COC(=O)Cc1ccc(OC(=O)c2ccc(N=C(N)N)cc2)cc1,Potency,[5],inactive
same,Potency,[6],inactive
same,Potency,[8],inactive
same,Potency,[9],inactive
same,Potency,[10],inactive
Cn1c(NCCN(CCO)CCCc2ccc([N+](=O)[O-])cc2)cc(=O)n(C)c1=O,Potency,[5],inactive
same,Potency,[6],inactive
same,Potency,[8],inactive
same,Potency,[9],inactive
same,Potency,[10],inactive
NC(=O)Cc1cccc(C(=O)c2ccccc2)c1N,Potency,[5],inactive
same,Potency,[6],inactive
same,Potency,[8],inactive
CC(C)c1ccc2oc3nc(N)c(C(=O)O)cc3c(=O)c2c1,Potency,[5],inactive
same,Potency,[6],inactive
same,Potency,[8],13.8 µM (active)
same,Potency,[9],inactive
same,Potency,[10],inactive
COCCCN1CCC(NC(=O)c2cc(Cl)c(N)c3c2OCC3)CC1,Potency,[5],inactive
same,Potency,[6],inactive
same,Potency,[8],2.45 µM (active)
same,Potency,[9],inactive
same,Potency,[10],inactive
